The campaign covered roughly 350,000 compounds. About 31,000 (8.9%) were called active. About 15% were inconclusive and are not listed. This excerpt belongs to a sample that is enriched for actives. A number with no mark means an inactive call. Calls come from the whole dose curve; as a rule, active = well fitted inhibition curve with a large enough effect; inconclusive = small, poorly fitted or top-dose-only effect; inactive = no such curve, though single readings can be large or run the other way.
Target: Histone-lysine N-methyltransferase EHMT2 (Homo sapiens) (UniProt Q96KQ7)
Sequence (Q96KQ7 913-1193 limits assumed): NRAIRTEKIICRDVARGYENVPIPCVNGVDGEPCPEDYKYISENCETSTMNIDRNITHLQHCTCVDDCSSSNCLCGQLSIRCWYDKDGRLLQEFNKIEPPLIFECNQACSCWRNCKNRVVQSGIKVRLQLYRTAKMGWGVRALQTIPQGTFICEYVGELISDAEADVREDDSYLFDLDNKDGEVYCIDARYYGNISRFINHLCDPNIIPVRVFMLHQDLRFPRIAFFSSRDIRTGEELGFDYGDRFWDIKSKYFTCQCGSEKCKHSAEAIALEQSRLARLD
Assay: qHTS Assay for Inhibitors of Histone Lysine Methyltransferase G9a; note: nearly all actives have a fitted effect of over 75% in size
Details: G9a H3K9 monomethylation, AlphaScreen, 2 h; series mostly up to 59 µM; activity, negative = inhibition: at the top concentration
Method in brief: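 Compounds were preincubated with 20 nM G9a for 15 min, after which biotinylated H3K9 peptide (500 nM) and SAM (20 uM) started a 2 h room-temperature reaction. Monomethylated product was quantified by antibody-based AlphaScreen chemiluminescence.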
% is set by controls: 0 for no effect and ±100 for the full control effect; potency is the fitted concentration of half-maximal effect.

SMILES | activity, negative = inhibition | Potency
C=CCNC(=S)N/N=C/c1ccc(C)s1 | 72.7% [at 12.7 µM] | –
CCC(=O)Nc1cccc(C(=O)OCc2cc(=O)n3nc(CC)sc3n2)c1 | -1.91% [at 12.7 µM] | –
C=CCn1c(SCC(=O)Nc2ccc(NC(C)=O)cc2)nc2sc(C)c(C)c2c1=O | 8.2% [at 12.7 µM] | –
CCOc1ccc(C2C(C(=O)O)c3ccccc3C(=O)N2CCN2CCOCC2)cc1 (centres undefined) | 1.66% [at 12.7 µM] | –
COc1cccc2sc(NNC(=O)c3nc4ccccc4s3)nc12 | – | 12.6 µM (active)
COc1ccc(CN2C(=O)C(NC(=O)c3cccc(C)c3)(C(F)(F)F)N=C2c2ccccc2)cc1 (centres undefined) | 5.18% | –
COc1ccc(C2CC(=O)Nc3c2c(=O)nc2c(C)cccn32)cc1OC (centres undefined) | -13.1% | –
Cc1ccccc1-n1nc(SCC(=O)O)sc1=S | – | 50.1 µM (active)
O=C(O[C@H]1[C@H](Cc2ccccc2)NS(=O)(=O)[C@H]2C[C@@H]3C=C[C@]12O3)c1ccc([N+](=O)[O-])cc1 | -6.93% [at 2.33 µM] | –
COc1ccc(/C=C/c2noc(-c3ccccc3OC(C)=O)n2)cc1 | 19.6% [at 102 µM] | –
CCSc1ccccc1C(=O)Nc1ccc2c(c1)OCO2 | – | 3.98 µM (active)
Cc1coc2c(O)cc3c(c12)OC1(N2CCCCC2)C(=O)NCCCC31 (centres undefined) | – | 7.94 µM (active)
Cc1nc2cc3c(cc2s1)OCO3 | -0.0764% [at 102 µM] | –
Cc1ccc(Cc2nnc(SCC(=O)Nc3ccccc3C)[nH]c2=O)cc1 | 1.18% [at 102 µM] | –
Cn1nccc1/C=N\NC(=O)c1ccc(Cl)cc1 | 19.2% [at 102 µM] | –
O=C(NCC(c1ccc2c(c1)OCO2)N1CCN(c2ccccc2)CC1)C(=O)Nc1ccccc1F (centres undefined) | -25.1% | –
O=C(CN1CCc2ccccc2C1)Nc1cccc(S(=O)(=O)N2CCOCC2)c1 | 15.7% [at 12.7 µM] | –
Cc1cc(=O)n2nc(N3CCCC(C(=O)NCCC4=CCCCC4)C3)sc2n1 (centres undefined) | 4.22% [at 12.7 µM] | –
CCOc1ccc(NC(=O)Nc2cc(C)ccc2OC)cc1 | 28.6% | –
COC(=O)c1ccccc1NC(=O)c1ccc2c(=O)n3c(nc2c1)CCCCC3 | 6.89% | –
COc1ccc(CCNC(=O)c2nn(C)c3c2CSc2ccccc2-3)cc1OC | -43% | –
CN(C(=O)CC1C(=O)NCCN1Cc1ccc(F)cc1Cl)C1CCCCC1 (centres undefined) | 0.263% [at 102 µM] | –
Cc1ccc(NC(=O)Cc2ccc(NC(=O)N3CCCCc4ccccc43)cc2)cc1 | -7.06% | –
C[C@H](NC(=O)c1[nH]cnc1C(=O)Nc1nccs1)c1ccccc1 | 8.27% [at 0.501 µM] | –
Cc1oc(-c2ccccc2F)nc1CN1CCC(C(=O)NCCc2ccc(Cl)cc2)CC1 | -33.8% | –

SMILES | activity, negative = inhibition | Potency
Cc1ccc(NC(=S)N(CCCN2CCCC2)Cc2cccn2Cc2ccc(Cl)cc2)cc1 | – | 50.1 µM (active)
Nc1c(N(CCCO)C(=O)C2CCCC2)c(=O)[nH]c(=O)n1Cc1ccccc1 | -4.25% | –
COc1ccccc1NC(=O)C(C)OC(=O)c1ccc(-n2cnnn2)cc1 (centres undefined) | -8.77% [at 102 µM] | –
COC(=O)c1cnc(N2CCN(c3ccccc3OC)CC2)c2ccccc12 | 13.9% | –
COc1ccc(CC2c3cc(OC)c(OC)cc3CC[N+]2(C)CCC(=O)OCCCCCOC(=O)CC[N+]2(C)CCc3cc(OC)c(OC)cc3C2Cc2ccc(OC)c(OC)c2)cc1OC (centres undefined) | 7.6% [at 12.7 µM] | –
CCOc1cc(C2c3c(-c4ccc(Br)cc4)n[nH]c3C(=O)N2c2ccc(Cl)cc2)ccc1O (centres undefined) | -2.85% | –
Cc1ccc2nc(COc3ccc(NC(=O)COc4ccccc4F)cc3)cc(=O)n2c1 | -2.61% | –
COc1ccccc1C(=O)NCCC(=O)NC(C)CCc1ccccc1 (centres undefined) | 3.84% [at 0.501 µM] | –
Cc1ccc(NC(=O)CSc2cccc3cccnc23)c(C)c1 | -27.5% [at 102 µM] | –
COc1ccc(NCCc2ccccn2)cc1 | – | 39.8 µM (active)
O=C(CSc1nc2ccccc2c(=O)n1-c1ccc(F)cc1)NC1CC1 | 7.18% [at 0.501 µM] | –
CCOc1ccc(C(=O)c2cn(Cc3ccc(F)cc3)c3ccc(F)cc3c2=O)cc1 | -38.3% | –
COc1ccc(-c2nn3c(=O)cc(CN4CCN(C(=O)c5ccc(OC)c(OC)c5)CC4)nc3s2)cc1 | 12.8% | –
CCOc1ccc(N(CC(=O)NCC2CCCO2)S(=O)(=O)c2ccc(C)cc2)cc1 (centres undefined) | – | 50.1 µM (active)
Cc1cccn2c(=O)c(C=O)c(Nc3ccc(S(N)(=O)=O)cc3)nc12 | -13.3% [at 102 µM] | –
CCN(C(=O)Cc1c(C(=O)O)n(CC)c2ccccc12)c1ccccc1C | 26.7% [at 0.501 µM] | –
Cc1cccc(NC(=O)CN2CCN(C(=O)C3CCN(C(=O)/C=C/c4ccccc4)CC3)CC2)c1C | 14.7% [at 2.33 µM] | –
CSCCC(NC(=O)c1ccccc1)C(=O)N1CCN(Cc2ccc(Cl)cc2)CC1 (centres undefined) | 10.6% [at 0.501 µM] | –
O=[N+]([O-])c1ccc(S(=O)(=O)Nc2cccc(-c3ccc(N4CCCC4)nn3)c2)cc1 | – | 10 µM (active)
Cc1cccc(C)c1OCCN1CCOCC1 | – | 11.2 µM (active)
O=C(Nc1ccc(Cl)cn1)Nc1cccs1 | – | 56.2 µM (active)
Cc1ccc(-c2noc(C3CCCN(C(=O)c4cccc(Cl)c4)C3)n2)o1 (centres undefined) | – | 39.8 µM (active)
FC(F)(F)c1cc(-c2ccco2)nc(N2CCOCC2)n1 | -0.688% | –
CCCCCCC(=O)N(O)C1CC(=O)N(c2ccccc2)C1=O (centres undefined) | – | 0.794 µM (active)
COCCCNCCOCCOc1ccc(Cl)cc1Br | – | 10 µM (active)

SMILES | activity, negative = inhibition | Potency
O=S(=O)(c1ccccc1)c1nc(-c2ccccc2)oc1NCCCN1CCOCC1 | 5.12% [at 102 µM] | –
O=[N+]([O-])c1ccccc1/C=N/n1c(COc2ccccc2)n[nH]c1=S | – | 1 µM (active)
COc1cc(-c2noc(-c3ccc(N4CCCC4)c([N+](=O)[O-])c3)n2)cc(OC)c1OC | -34% | –
CCOc1ccc(CCNC(=O)CN2C(=O)NC3(CCc4ccccc43)C2=O)cc1OCC (centres undefined) | -29.7% [at 102 µM] | –
COc1cc(OC)c(OC)cc1/C=C/c1nc2ccccc2c(=O)n1-c1ccc(Br)c(C)c1 | -42.8% | –
O=C(Nc1ccccc1N1CCOCC1)c1ccncc1 | -10.3% [at 2.33 µM] | –
Cc1nnc(SCc2cc(=O)c3cc(F)ccc3[nH]2)n1C | -1.44% | –
COc1ccc(S(=O)(=O)NCCCCOc2ccc(Cl)cc2)cc1 | 21.3% [at 2.33 µM] | –
O=C(NCCS(=O)(=O)N1CCN(c2ccc(F)cc2)CC1)c1ccc2c(c1)OCO2 | -0.16% [at 102 µM] | –
Cn1nnnc1SCCCNCc1cccc(OCc2ccc(Cl)cc2)c1 | -4.08% | –
COc1ccc(CNC(=O)CSc2n[nH]c(N)n2)cc1OC | – | 79.4 µM (active)
CN(C)CC(C)(C)CNC(=O)c1cc(Br)cc(Br)c1O | -26.2% [at 102 µM] | –
N#C/C(=C\N1CCOCC1)S(=O)(=O)c1ccc(Cl)cc1 | 20.1% | –
CCn1c(SCC(=O)NC2CC2)nnc1-c1ccncc1 | 14.2% [at 102 µM] | –
Cc1nnc(Sc2nc3c(c(=O)[nH]c(=O)n3C)n2Cc2ccccc2)s1 | 17.7% [at 12.7 µM] | –
CC1(C)NC(=O)N(CCOc2cccc(Oc3ccccc3)c2)C1=O | 2.99% | –
CC(=O)c1sc(N)nc1C | -2.73% [at 2.33 µM] | –
CC(C)c1ccc(NC(=O)C2CCN(c3nc(-c4ccc(C(C)C)cc4)no3)CC2)cc1 | 50.8% | –
Cc1nnc(SCC(=O)Nc2ccc(S(=O)(=O)Nc3ccc(Cl)nn3)cc2)s1 | – | 79.4 µM (active)
CN1C=CC=C/C1=C1\SC(=S)N(Cc2ccccc2)C1=O | – | 20 µM (active)
COC(=O)N/N=C/c1cn(CCCOc2ccc(C)cc2)c2ccccc12 | 22.5% | –
CCC(C)c1ccc(NC(=S)N2CCCC2)cc1 (centres undefined) | 6.13% [at 102 µM] | –
NC(=O)C(=O)N/N=C/c1ccc([N+](=O)[O-])o1 | 26.4% | –
COc1ccccc1CC(=O)Nc1ccc(S(=O)(=O)N2CCCC2)cc1 | 10.5% [at 102 µM] | –
O=c1[nH]c2ccc(S(=O)(=O)N3CCCC3)cc2[nH]1 | 2.56% [at 102 µM] | –

SMILES | activity, negative = inhibition | Potency
Cc1ccc(/C=C/C(=O)OCC(=O)NCc2ccc(Cl)cc2)o1 | -2.38% [at 2.33 µM] | –
Cc1ccc(S(=O)(=O)NCCC(=O)OCC(=O)N(C)c2ccccc2)cc1 | -8.16% [at 102 µM] | –
CCOC(=O)C1CCN(C(=O)COc2cccc3ccccc23)CC1 | 9.04% [at 12.7 µM] | –
COC(=O)c1c(NC(=O)C(C)Oc2ccc(Cl)c(C)c2)sc(C)c1C (centres undefined) | 3.93% | –
CN(C)S(=O)(=O)c1cccc(NC(=O)COC(=O)/C=C/c2cccs2)c1 | 6.05% [at 102 µM] | –
CCn1c(SCC(=O)Nc2cc(C)c(Cl)cc2OC)nnc1-c1ccco1 | -6.92% | –
O=C(CC1Oc2ccccc2NC1=O)NCc1ccc(F)cc1 (centres undefined) | 28.9% | –
COc1ccc(OCc2ccc(-c3nc4ccccc4c(=O)n3N)o2)cc1 | 14.4% [at 2.33 µM] | –
OCCNc1nc(Nc2ccc(Cl)c(Cl)c2)nc2ccccc12 | – | 50.1 µM (active)
COc1cc(C(=O)Nn2c(O)c(C3=c4ccccc4=NC3=O)sc2=S)ccc1O | – | 44.7 µM (active)
Cc1cccc(C(=O)Nc2ccc(S(=O)(=O)N3CCCCC3c3cccnc3)cc2)c1 (centres undefined) | 2.32% | –
CC1(c2nnc(Cc3ccccc3)o2)CC(c2ccccc2F)=NO1 (centres undefined) | -2.28% [at 2.33 µM] | –
Cc1cccc(C(=O)NCCc2nc3ccccc3n2Cc2ccccc2Cl)c1 | -2.51% | –
Cc1ccc2[nH]cc(CCNC(=O)C3CCCCC3)c2c1 | 7.65% | –
O=C(c1ccccc1)c1ccc2nc(N3CCCCC3)c3nncn3c2c1 | – | 44.7 µM (active)
Cc1cccc(OCCNC(=O)CSc2ccc(C(F)(F)F)cc2[N+](=O)[O-])c1 | 5.94% | –
CC(=O)c1ccc(N2CCN(S(=O)(=O)c3ccc4c(c3)CC(=O)N4C)CC2)cc1 | 0.477% [at 102 µM] | –
COc1cc(Cl)c(S(=O)(=O)n2cnc(C)c2)cc1Cl | 8.6% | –
N#Cc1c(-c2ccccc2)c(-c2ccccc2)n[nH]c1=O | – | inactive
COC(=O)c1sc(NC(=O)COC(=O)C2CCC2)c(C(=O)OC)c1C | 11.6% [at 102 µM] | –
O=C(CSc1ncnc2sccc12)N1CCN(C(=O)c2cccs2)CC1 | 14% [at 12.7 µM] | –
CN(CC(=O)NCc1ccncc1)S(=O)(=O)c1ccc(Br)cc1 | 9.67% [at 102 µM] | –
COc1ccc([C@H]2CC(=O)C=C(c3ccc(CO)cc3)C2)cc1 | 11.2% [at 0.501 µM] | –
CCOC(=O)C1=C(C)NC(=O)NC1c1ccccc1 (centres undefined) | -1.24% [at 102 µM] | –
